A selection: hits, their analogues and other compounds. The true share with any hit is near 6.8%.
KB-3-1 tox – qHTS assay for MDR1-selective chemotherapeutics: Primary screen using the parental adenocarcinoma cell KB-3-1; KB-3-1 viability, CellTiter-Glo ATP luminescence, 72 h; AID 1347075, 2019; Potency, µM (top dose mostly 46.1 µM), actives largely listed as cytotoxic; 1.4% of 400,000 active; also: % is scaled to controls: 0 for no effect and ±100 for the full control effect; nearly all actives have a fitted effect of over 60% in size
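Luminescent ATP read-out (CellTiter-Glo) measures survival of drug-naive KB-3-1 cells after 72 h compound exposure at 37 °C. Titration series was screened from lowest to highest concentration, with DMSO vehicle plates as background controls.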
PINK1 modulator – A Quantitative High throughput Screen to Identify Chemical Modulators of PINK1 Expression | PINK1 immunofluorescence, high-content cytometry, 24 h | Potency, µM (titrated, usually from 76.6 µM), for the others: at the top dose activation (PINK1 increase), most hits filed as activators | 0.2% of 410,000 active; active = well fitted activation curve with a large enough effect; inconclusive = small, poorly fitted or top-dose-only effect; cell line not stated here; also: % of control where 0% means no effect; nearly all actives have a fitted effect of over 65% in size
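Decision-based qHTS: stable cells, 24 h exposure to five compound concentrations, CCCP as control. Fixed cells stained for PINK1 plus nuclear, mitochondrial and cell markers, cytometer read.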
TSG101-PTAP inh – qHTS Assay for Iinhibitors of HIV-1 Budding by Blocking the Interaction of PTAP/TSG101; Tumor susceptibility gene 101 protein (Homo sapiens), Q99816; Fluorescence polarization, FITC-PTAP peptide / Tsg101 binding; Potency, µM (doses to about 115 µM), for inactives: at the highest dose activity change, negative = inhibition, most hits filed as inhibitors; 340,000 tested, under 10 active; AID 493005, 2010; active = well fitted inhibition curve with a large enough effect in the main read-out, with a control signal flat, not every such curve was filed as active; inconclusive = small, poorly fitted or top-dose-only effect, or effect the other way, or a change in a side signal; inactive = no such curve, though single readings can be large or run the other way; also: % of control where 0% means no effect
Target sequence (Q99816 whole entry, looked up): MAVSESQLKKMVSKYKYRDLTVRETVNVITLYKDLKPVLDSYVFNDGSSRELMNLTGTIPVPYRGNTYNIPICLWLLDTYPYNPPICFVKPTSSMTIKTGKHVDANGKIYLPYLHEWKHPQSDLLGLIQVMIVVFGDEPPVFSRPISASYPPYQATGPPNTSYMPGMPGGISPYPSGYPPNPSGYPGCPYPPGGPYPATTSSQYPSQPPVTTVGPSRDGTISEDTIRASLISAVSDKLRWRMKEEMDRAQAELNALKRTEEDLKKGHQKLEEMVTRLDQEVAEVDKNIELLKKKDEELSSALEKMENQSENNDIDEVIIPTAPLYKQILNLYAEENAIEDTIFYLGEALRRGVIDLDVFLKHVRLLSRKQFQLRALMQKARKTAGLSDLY
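Fluorescence polarization binding of Tsg101 binding domain (10 uM final) to FITC-labeled PTAP peptide (50 nM final) in HEPES pH 7.5 buffer with NaCl, Tween 20, EDTA, TCEP. Compounds added before peptide; binding 20 min at RT.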
KB-V1 MDR tox – qHTS assay for MDR1-selective chemotherapeutics: Primary screen using the drug-selected MDR subline cells KB-V1. KB-V1 MDR cells viability, CellTiter-Glo, 72 h. Potency, µM (doses to about 46.1 µM), actives largely listed as cytotoxic. 3.4% of 400,000 active; also: % is scaled to controls: 0 for no effect and ±100 for the full control effect; nearly all actives have a fitted effect of over 60% in size
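Potencies derive from concentration-effect curves fitted to normalized luminescence (CellTiter-Glo) of KB-V1 cells treated for 72 h at 37 degrees C in phenol-red-free DMEM containing 10% FBS.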
SW480 rereplic – A quantitative high throughput screen for small molecules that induce DNA re-replication in SW480 colon adenocarcinoma cells | SW480 DNA re-replication, Hoechst DNA content imaging, 48 h | AID 624297, 2012 | Potency, µM (series often up to 46.1 µM), inactives show top-dose re-replication activation, actives largely listed as activators | 1.8% of 340,000 active; also: % of control where 0% means no effect; nearly all actives have a fitted effect of over 55% in size
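250 cells/well; 23 nL cpd via pin tool; 48 hr, 37 C, 5% CO2; Hoechst 40 min; imager read of total nuclear intensity, ex 405/em 500-530 nm.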
MCF10A rereplic – A quantitative high throughput screen for small molecules that induce DNA re-replication in MCF 10a normal breast cells | 2.9% of 350,000 active | AID 624296, 2012 | MCF 10A DNA re-replication, Hoechst nuclear intensity, 48 h | Potency, µM (highest dose often 46.1 µM), for inactives: at the top dose activity, positive = re-replication, usual class: activators; also: % of control where 0% means no effect; nearly all actives have a fitted effect of over 50% in size
Starred values were filed as active, the others as inactive; i = inactive; u = inconclusive; x = no result given; [ ] = dose if it differs, or a comment. Unless noted, calls follow the shape of the dose curve; as a rule, active = well fitted curve in the direction sought with a large enough effect; inconclusive = small, poorly fitted or top-dose-only effect, or another doubt; inactive = no such curve, though single readings can be large; an effect the other way counts as inactive or inconclusive. Potency is read from the fitted curve at half-maximal effect.

SMILES | KB-3-1 tox | PINK1 modulator | TSG101-PTAP inh | KB-V1 MDR tox | SW480 rereplic | MCF10A rereplic
O=C(O)CC/C(=N\NC(=O)c1ccccc1)c1cccs1 | i | 3% | 0% | i | -6% | -2%
O=S(=O)(c1ccc(Oc2ccc(F)c(Cl)c2)nc1)N1CCOCC1 | i | -1% | -9% | 23µM* | -6% | -5%
Cc1ccc(C)c(CN2CCC(CNC(=O)Nc3ccc(F)c(Cl)c3)CC2)c1 | u | -4% | -2% | i | 18µM* | 26µM*
COc1cccc(C2CC(=O)Nc3c2c(=O)[nH]c2ncnn32)c1OC (stereo not drawn) | i | 0% | x | i | x | x
Cc1ccc(-c2cnc3c(Cl)c(C)nn3c2)cc1 | u | 6% | -5% | 12µM* | 10µM* | u
Cc1cc(C)c2nc(NC(=O)c3ccc([N+](=O)[O-])o3)sc2c1 | i | -1% | 2% | i | 2% | u
O=C(CSc1ccccc1F)NCCN1C(=O)CSC1=O | i | 1% | -8% | i | -7% | -3%
COc1cc(/C=C2\SC(=Nc3ccc(O)cc3)NC2=O)cc(OC)c1O | u | 6% | 1% | i | u | u
COc1ccc(Nc2nc3cc(-c4ccsc4)sc3c(=O)n2C)cc1OC | i | 3% | x | i | x | x
CN(C)CCN1C(=O)c2cccc3cc([N+](=O)[O-])cc(c23)C1=O | 8.2µM* | -7% | -17% | 2.6µM* | 1.5µM* | u
COC(=O)c1c(C)nn(-c2ccc(F)cc2)c1-n1cccc1 | x | 1% | x | x | x | x
N#Cc1c(N)n(-c2cccc(C(=O)O)c2)c2nc3ccccc3nc12 | i | 1% | u | i | u | 21µM*
CCN1c2ccccc2NC2C1C(C(C)=O)C(=O)N2c1ccc(Cl)cc1 (stereo not drawn) | i | 5%[38.3 µM] | 0% | i | 4.6µM* | 2.9µM*
COc1cccc(Nc2nc3c(S(=O)(=O)c4cc(C)ccc4C)nnn3c3ccsc23)c1 | i | 0% | x | i | x | x
Cc1c(C(=O)N2CC[C@@H]3CCCC[C@H]3C2)sc2ncnc(NCCc3ccccn3)c12 | x | 2% | x | x | x | x
Cc1[nH]ccc2cc3nc4ccccc4c3cc12 | u | -1% | x | 10µM* | x | x
COc1ccc(-c2csc(N3CCN(C(=O)c4ccco4)CC3)n2)cc1 | u | 2% | 0% | i | -3% | 27%
CC(Oc1ccc(Cl)cc1Cl)C(=O)Nc1ccc2oc(-c3ccncc3)nc2c1 (stereo not drawn) | u | 6% | -2% | i | u | 9.2µM*
CC(=O)OCc1cnc(C)c2oc(=O)c(C(=O)Nc3cc(F)ccc3C)cc12 | i | 0% | x | i | x | x
Cc1ccccc1N=C1SC(CC(=O)Nc2ccc3ccccc3c2)C(=O)N1Cc1ccccn1 (stereo not drawn) | u | 1% | -3% | 21µM* | u | 19%
Clc1ccc(OCCCNCc2ccccc2)c(Br)c1 | i | 23%[38.3 µM] | x | 21µM* | u | u
CCc1ccccc1NC(=O)N(C)CCc1c(C)nn(C)c1C | i | 0% | x | u | x | x
CC(C)(C)NC(=O)Cn1c(=O)c(=O)n(Cc2ccccc2)c2ccc(Cl)cc21 | i | 0% | -1% | 21µM* | -13% | 6%
O=C(c1cnc(N2CCOCC2)c2ccccc12)N1CCN(c2ccccc2)CC1 | i | 2% | x | i | x | x
CCOC(=O)c1cccc(NC(=O)c2cc3c(=O)n(Cc4cccnc4)ccc3nc2C)c1 | i | -1% | x | i | x | x
SMILES | KB-3-1 tox | PINK1 modulator | TSG101-PTAP inh | KB-V1 MDR tox | SW480 rereplic | MCF10A rereplic
O=C1NN(c2ccc(F)c(Cl)c2)C(=O)/C1=C\c1cccc(OC(=O)c2cccs2)c1 | i | -1% | -3% | i | 0% | 15µM*
COc1cc2c3nnc(-c4ccccc4)c-3cn(Cc3ccccc3F)c2cc1OC | u | u | u | i | 23µM* | 23µM*
O=C(NCc1ccccc1Cl)c1ccc2c(O)c(S(=O)(=O)c3ccccc3)c(=O)[nH]c2c1 | i | -2% | x | i | x | x
CC(=O)Oc1ccc(-c2csnn2)cc1 | i | -1% | -4% | i | 0% | 9%
COCCNC(=O)c1cc2c(=O)n(C)c3ccccc3c2n1C | i | 3% | -3% | u | 2% | 1%
CN1CC=C2C(C#N)=C(N)C(C#N)(C#N)[C@H](c3ccoc3)[C@H]2C1 | i | 40µM* | u | i | -5% | -10%
CC(=O)COc1ccc2c3c(c(=O)oc2c1)CCCC3 | i | -4%[38.3 µM] | -8% | 12µM* | -4% | -1%
CCN(CC)S(=O)(=O)c1cccc(C(=O)NCc2ccccc2)c1 | i | 0% | -3% | i | 3% | 3%
COc1cccc(-c2ncnn2-c2sc3c(c2C#N)CCCCC3)c1OC | i | 2% | x | i | x | x
CC(C)C(C)NC(=O)COc1ccc(S(=O)(=O)N2CCOCC2)cc1Cl (stereo not drawn) | i | 2% | -4% | u | u | 0.58µM*
CC1CCN(c2nn3c(=O)c(C(=O)NCc4ccc(Cl)cc4)cnc3s2)CC1 | i | 2% | x | i | x | x
Cc1[nH]n(-c2ccccc2)c(=O)c1C=Nc1cccc(F)c1 | i | 0% | -5% | i | -119% | -6%
NC(Cc1ccc(Cl)cc1)c1csc(NC(=O)NCCc2ccccc2)n1 (stereo not drawn) | u | -1% | x | i | x | x
COc1cc2ccccc2cc1C(=O)Nc1ccccc1N1CCN(S(C)(=O)=O)CC1 | i | 7% | -2% | 4.1µM* | -4% | 1%
CCOc1ccccc1NC(=O)C(Cc1ccccc1)NS(=O)(=O)c1ccc2c(c1)oc(=O)n2C (stereo not drawn) | i | 2% | x | i | x | x
CCOC(=O)c1ccc(NC(=O)CCc2c(C)nc3c(c(C)nn3-c3ccccc3)c2C)cc1 | i | 1% | x | i | x | x
COc1ccc(-c2cn3c(C)c(C(=O)Nc4cccc(C)n4)sc3n2)cc1 | i | 9%[38.3 µM] | -1% | 21µM* | 2% | u

Screening results from PubChem.
